The results in this text go back to PubChem BioAssay AID865 (The Scripps Research Institute Molecular Screening Center, 2007).

Some of the results follow. Activity calls are given as the source filed them.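 The calls were made as follows: active = activation above the screen-wide mean activation plus 3 SD (cut at about 8% in these data); inactive = the rest.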

A short description of this assay: nonspecific BLA reporter activation – CHO NFAT-bla cells, FRET readout, counter-screen for GALR2 agonist project, confirmation (AID 865).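 Also: 0% = DMSO with PBS wells and 100% = thapsigargin positive control wells.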 The conditions noted are these: beta-lactamase FRET activation, at 5.6 µM, active compounds read high.
Consider `COc1ccc(C(=O)CN2C(=O)NC(C)(c3ccc(C)cc3)C2=O)cc1OC` (stereo unspecified), for which the activation is -1.81% (inactive).

As for `C=CCN(CC=C)S(=O)(=O)c1ccc(C(=O)Nc2nc3c(s2)CCc2ccccc2-3)cc1`, the activation is 1.61% (inactive).

As to `Fc1ccc(N2N=C(c3cccs3)CC2c2ccco2)c(F)c1` (stereo unspecified), the activation was 0.42% (inactive).

As to `CC(=O)N(Cc1cccs1)C1CCOC(C)(C)C1` (stereo unspecified), the activation is -3.67% (inactive).

Turning to `Cc1ccc(CCC(=O)Nc2ncc(Cc3cc(Cl)ccc3Cl)s2)o1`, the activation was 13.5% (active).

For the molecule `COc1ccc(Nc2oc(-c3ccccc3Cl)nc2C#N)cc1`, the activation was -0.84% (inactive).

Consider `CC(=O)Oc1ccc(C(C)=O)c2c1OCCO2`, for which the activation is -1.79% (inactive).

For the molecule `O=C1COc2ccc(NC(=O)N3CCN(c4ccc(F)cc4)CC3)cc2N1`, the activation is -0.56% (inactive).

Take `CCOc1ccc(C(O)Cn2c(=N)n(CCN3CCCCC3)c3ccccc32)cc1` (stereo unspecified): the activation is -2.38% (inactive).

Turning to `CC/C(C)=N/Nc1nc2sc3c(c2c(=O)[nH]1)CC(C)(C)OC3`, the activation was -1.22% (inactive).

As to `CCCOc1ccc(C(=O)C(CCC(CNCC)C(=O)c2ccc(OCCC)cc2)CNCC)cc1` (stereo unspecified), the activation was 0.75% (inactive).

Regarding `COc1cc(SC#N)ccc1N=Cc1c(C)[nH]n(-c2ccc(C)cc2)c1=O`, the activation was 9.72% (active).

`COC(=O)c1ccc(NC(=O)C(C)N2C(=O)c3ccccc3C2=O)cc1` (stereo unspecified): the activation was -1.44% (inactive).

As to `COCCN(CCOC)S(=O)(=O)c1ccc(C(=O)Nc2nc3c(s2)CCc2ccccc2-3)cc1`, the activation was 2.54% (inactive).

Consider `Cn1c(=O)oc2cc(S(=O)(=O)N3CCC(C(=O)Nc4ccc(OC(F)(F)F)cc4)CC3)ccc21`, for which the activation is 1.18% (inactive).

In the case of `O=[N+]([O-])c1ccccc1SNc1ccccn1`, the activation was -1.98% (inactive).

Turning to `Cc1csc(NC(=O)c2ccc(-c3ccc(Cl)cc3Cl)o2)n1`, the activation is 0.5% (inactive).

Consider `Cc1ccc(Cc2c(C)nc3nc(SCC(=O)NCCN4CCOCC4)nn3c2C)cc1`, for which the activation is -0.81% (inactive).

Regarding `OC(COc1cccc2ccccc12)CN1CCN(c2ccccn2)CC1` (stereo unspecified), the activation is 0.34% (inactive).

With `CCN(C(=O)CSc1ncn[nH]1)c1cccc2ccccc12`, the activation was -1.97% (inactive).

As for `O=c1oc2cc(O)ccc2cc1-c1ccc(F)cc1`, the activation was 7.16% (inactive).

As for `C=CCn1c(Oc2ccc(C(=O)OC)cc2)nc2c1c(=O)n(C)c(=O)n2C`, the activation is -0.9% (inactive).

Take `CCOc1ccc2nc(Nc3nc4ccc(NC(C)=O)cc4s3)sc2c1`: the activation was 59.5% (active).

For the molecule `CC1(C)CC(=O)C=C(NCCN2CCNCC2)C1`, the activation is -2.3% (inactive).

For the molecule `COc1ccccc1N1N=C(c2cccs2)CC1c1ccccc1` (stereo unspecified), the activation was 6.25% (inactive).

`O=C(NC(=S)Nc1ccc(NC(=O)c2cccs2)cc1)c1ccc([N+](=O)[O-])cc1`: the activation is -1.18% (inactive).
